Assays:
[1] = molecular target: T1, GST-Nv-NF-kB (Ser allele) (Nematostella vectensis, UniProt A7UNT2 2-411); assay: protein-binding microarray (PBM); PBM: ~300 nM protein, 6 mM HEPES pH 7.8, 80 mM KCl, 0.5 mM EDTA, 0.5 mM EGTA, 6% glycerol, 35 ng/ul poly-dIdC, 1% milk, 1 h, room temperature; Ap Aiptasia and Nv Nematostella (sea anemones) / Co Capsaspora / Aq Amphimedon (sponge) / Dm Drosophila / Hu human; RHD is the Rel homology domain; high values mean tight binding; conditions: dsDNA, one strand shown
T1 sequence: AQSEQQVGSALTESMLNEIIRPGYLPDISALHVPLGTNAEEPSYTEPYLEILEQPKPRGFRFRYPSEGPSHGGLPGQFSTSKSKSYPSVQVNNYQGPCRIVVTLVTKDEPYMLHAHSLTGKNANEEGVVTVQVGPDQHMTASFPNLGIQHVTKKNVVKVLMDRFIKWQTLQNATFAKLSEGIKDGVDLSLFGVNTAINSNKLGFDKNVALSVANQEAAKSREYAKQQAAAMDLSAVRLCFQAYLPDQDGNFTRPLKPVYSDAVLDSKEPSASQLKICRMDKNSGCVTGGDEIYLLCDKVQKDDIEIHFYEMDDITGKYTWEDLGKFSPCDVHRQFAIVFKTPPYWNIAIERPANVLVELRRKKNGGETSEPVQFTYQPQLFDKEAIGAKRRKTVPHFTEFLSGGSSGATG

GST-Hu-p50 = GST-Hu-p50 (Homo sapiens, UniProt P19838 7-356); assay: as above; conditions: dsDNA, one strand shown
GST-Hu-p50, sequence (P19838 7-356): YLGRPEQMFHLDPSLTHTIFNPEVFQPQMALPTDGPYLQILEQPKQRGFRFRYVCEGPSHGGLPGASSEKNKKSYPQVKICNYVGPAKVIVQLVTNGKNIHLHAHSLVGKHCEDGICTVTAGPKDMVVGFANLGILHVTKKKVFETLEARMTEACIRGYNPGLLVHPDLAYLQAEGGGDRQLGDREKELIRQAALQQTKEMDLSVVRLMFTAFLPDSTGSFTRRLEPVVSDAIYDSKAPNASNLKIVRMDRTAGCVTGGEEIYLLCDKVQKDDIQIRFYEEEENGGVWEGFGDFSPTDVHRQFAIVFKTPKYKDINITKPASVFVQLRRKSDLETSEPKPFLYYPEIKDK

Row | Sequence | binding signal [1] [z-score] | binding signal (GST-Hu-p50) [z-score]
1 | CCGATTAACATCAAGAATTCCCATGATGTTAATCGGGTCTTGATTCGCTTGACGCTGCTG | 5.01 | 4.34
2 | CCGATTAACATCAATTGCCCCCCTGATGTTAATCGGGTCTTGATTCGCTTGACGCTGCTG | 3.84 | 2.9
3 | CCGATTAACATCAGGGAACTACCTGATGTTAATCGGGTCTTGATTCGCTTGACGCTGCTG | 4.46 | 3.92
4 | CCGATTAACATCAGGGGAAGGACTGATGTTAATCGGGTCTTGATTCGCTTGACGCTGCTG | 5.04 | 3.89
5 | CCGATTAACATCAGAGTTTCCCATGATGTTAATCGGGTCTTGATTCGCTTGACGCTGCTG | 3.14 | 2.22
6 | CCGATTAACATCAAGGTACCCCCTGATGTTAATCGGGTCTTGATTCGCTTGACGCTGCTG | 3.84 | 3.34
7 | CCGATTAACATCACGGACTTCCCTGATGTTAATCGGGTCTTGATTCGCTTGACGCTGCTG | 2.24 | 1.25
8 | CCGATTAACATCAGGGGGTGTTATGATGTTAATCGGGTCTTGATTCGCTTGACGCTGCTG | 4.85 | 5.17
9 | CCGATTAACATCAACGTATTCCCTGATGTTAATCGGGTCTTGATTCGCTTGACGCTGCTG | 3.53 | 1.19
10 | CCGATTAACATCAGGTAATTTACTGATGTTAATCGGGTCTTGATTCGCTTGACGCTGCTG | 3.5 | 2.79
11 | CCGATTAACATCAGGGGAGGAAATGATGTTAATCGGGTCTTGATTCGCTTGACGCTGCTG | 4.9 | 3.1
12 | CCGATTAACATCAGGGGGTACCCTGATGTTAATCGGGTCTTGATTCGCTTGACGCTGCTG | 4.11 | 4.44
